HCMV antiviral – human cytomegalovirus inhibition; HFF cells, HCMV-luciferase reporter, 72 h; hits give low values; activity change, negative = inhibition, % at 57.5 µM; 410,000 compounds, 4.5% hits; AID 1259415; in the data active = activity change below about -60%; inconclusive = no clear call, values can overlap the other calls; inactive = above about -39%
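Steps: HFFs plated, 16 h 37C; compounds added; HCMV-luciferase added to MOI 1 PFU/cell; 72 h 37C; OneGlo reagent, 5 min room temperature; luminescence read, normalized to controls.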
FBPA Giardia inh – inhibitors of Giardia lamblia fructose-1,6-bisphosphate aldolase; 290,000 compounds, 0.71% hits; AID 2451; Potency, µM (titrated, usually from 59.6 µM), for the others: at the top dose activity, negative = inhibition, hits mostly inhibitors; A8B2U2; purified Giardia FBPA; note: potency is the fitted concentration of half-maximal effect; nearly all actives have a fitted effect of over 55% in size
Target sequence (A8B2U2 whole entry, looked up): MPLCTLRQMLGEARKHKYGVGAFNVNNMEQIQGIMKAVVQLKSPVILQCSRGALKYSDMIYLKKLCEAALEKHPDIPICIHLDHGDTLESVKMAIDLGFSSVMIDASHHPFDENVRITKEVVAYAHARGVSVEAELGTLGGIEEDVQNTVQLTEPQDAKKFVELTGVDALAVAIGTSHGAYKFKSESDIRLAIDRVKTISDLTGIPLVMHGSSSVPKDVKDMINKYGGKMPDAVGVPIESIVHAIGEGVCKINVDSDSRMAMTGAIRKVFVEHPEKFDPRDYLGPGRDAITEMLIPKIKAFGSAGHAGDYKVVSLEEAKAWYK
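Giardia FBPA (40 nM reagent) was preincubated 10 min at RT with compound (up to 57.5 uM final), then substrate plus GAPDH/TPI/NAD/arsenate coupling system with diaphorase/resazurin was added; resorufin fluorescence (525/598 nm) was read after 20 min.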
HCV inh – blocks hepatitis C virus; Huh7.5.1 HCVcc-Cre infection, luciferase reporter, 44 h; 340,000 compounds, 3.4% hits; Potency, µM (top dose mostly 41.8 µM), inactives show at the highest dose activity change, negative = inhibition, hits mostly inhibitors; note: potency is the fitted concentration of half-maximal effect
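Compounds are dispensed onto cells plated 4 h earlier at 1,000 per well, with HCVcc-Cre virus (about 0.5 moi) added next. Following 44 h of culture, luminescent signal is measured for 15 sec after 15 min with substrate at room temperature.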
Marburg entry inh – blocks Marburg virus binding to or entry into cells; Marburg virus pseudotyped entry inhibition, cell reporter; Potency, µM (titrated, usually from 37.8 µM), for the others: top-dose activity change, negative = inhibition, actives largely listed as inhibitors; 300,000 compounds, 1.8% hits; calls by dose curve; tested in HEK293 cells; note: potency is the fitted concentration of half-maximal effect
FMDV antiviral – antivirals against foot and mouth disease virus; Potency, µM (top dose mostly 57.9 µM), inactives show at the top dose activity change, negative = inhibition, actives largely listed as inhibitors; 410,000 compounds, 1.2% hits; FMDV antiviral cell-based qHTS; AID 1159524; calls by dose curve; tested in HEK293T cells; note: read-out not given here; potency is the fitted concentration of half-maximal effect; nearly all actives have a fitted effect of over 45% in size
LASV entry inh – blocks Lassa virus binding to or entry into cells; Lassa virus pseudotype entry inhibition, cell reporter; Potency, µM (titrated, usually from 37.9 µM), without a hit: at the highest dose activity change, negative = inhibition, most hits filed as inhibitors; 300,000 compounds, 1.2% hits; AID 540256; calls by dose curve; tested in HEK293 cells; note: potency is the fitted concentration of half-maximal effect; nearly all actives have a fitted effect of over 50% in size
Starred values were filed as active, the others as inactive; ? = inconclusive; . = no result shown; + = active, no number; [ ] = another dose, or the depositor's remark. Sampled rows, rich in hits. Any-hit rate of the full collection: about 8.3%. Unless noted, calls come from the whole dose curve; as a rule, active = well fitted curve in the direction sought with a large enough effect; inconclusive = small, poorly fitted or top-dose-only effect, or another doubt; inactive = no such curve, though single readings can be large; an effect the other way counts as inactive or inconclusive. % is set by controls: 0 for no effect and ±100 for the full control effect.

SMILES | HCMV antiviral | FBPA Giardia inh | HCV inh | Marburg entry inh | FMDV antiviral | LASV entry inh
CCOC(=O)/C=c1\s/c(=C\c2ccc3cc(OC)ccc3c2)c(=O)n1CC(=O)NCc1ccc2c(c1)OCO2 | -100* | 3% | -29% | -22%[46.1 µM] | 20% | 3%
CC(C)Oc1ccc(C(=O)Nc2nnc(SCC(=O)N3CCOCC3)s2)cc1 | -21 | 2% | 3% | ? | ? | 2.8µM*
CCc1ccc(NCc2cc3ccc(OC)cc3n(CC(=O)Nc3ccccc3OC)c2=O)cc1 | 10 | . | . | . | 0% | ?
CCc1ccc2oc(-c3cc(NC(=O)c4cc([N+](=O)[O-])ccc4N4CCOCC4)ccc3Cl)nc2c1 | 24 | . | . | ? | 32% | 1%[46.1 µM]
C[C@@H]1[C@@H](Sc2ccccc2)CC(=O)O[C@@H]1c1ccc(-c2ccccc2)cc1 | ? | 1% | ? | . | 0% | .
C=CCn1c(SCC(=O)Nc2ccc(-c3nc4ccc(C)cc4s3)cc2)nnc1-c1ccccc1 | 49 | -3% | 10µM* | ? | -42% | ?
CCSc1nnc(NC(=O)CSc2nc3c(c(=O)n2CC)SC(C)C3)s1 (stereo unspecified) | -17 | -1% | ? | ? | ? | ?
O=C(NCC(O)c1ccccc1)c1ccc(Cl)c(S(=O)(=O)N2CCCC2)c1 (stereo unspecified) | . | . | ? | -33% | -10% | 3%
CC(NS(=O)(=O)c1ccc(Br)cc1)C(=O)NCc1ccco1 (stereo unspecified) | -73* | 0% | ? | 1% | 19% | 0%
COc1ccc(NC(=S)/N=C(\N)Nc2nc(C)c3ccc(C)cc3n2)cc1 | -35 | 7% | 11µM* | . | ? | .
CC(=O)N(C1=C(Cl)C(=O)c2ccccc2C1=O)C1CCCCC1 | -103* | 1.6µM* | 7.9µM* | ? | ? | 13µM*
Cc1ccc(-c2nnn(CC(=O)N(CC(=O)NC(C)C)c3cnc4ccccc4c3)n2)o1 | 2 | 0% | -3% | -3% | . | 15%
Oc1c(C(Nc2cccc(C(F)(F)F)c2)c2cccnc2)ccc2cccnc12 (stereo unspecified) | -33 | ? | 11µM* | ? | -15% | ?
CN=C1S/C(=C\c2ccc(N3CCOCC3)cc2C)C(=O)N1C | 54 | 3% | -6% | 6% | -13% | 2%
CCN(CC)c1ccc(NC(=O)C2COc3ccc(OC)cc3C2)c(C)c1 (stereo unspecified) | -79* | . | . | . | ? | ?
COc1ccc(CCNc2ncnc3c2cnn3-c2ccc(C)c(Cl)c2)cc1 | -10 | . | . | . | -23% | 1%[46.1 µM]
Cc1cc(C)cc(NC(=O)c2cccc(N3CCCS3(=O)=O)c2)c1 | 48 | . | . | . | 58% | 7%[46.1 µM]
Cc1ccccc1N=C1NC(=O)/C(=C/c2cccn2C)S1 | 18 | -1% | -15% | . | -4% | .
COc1ccccc1C1CN(Cc2ccc(Sc3nncn3C)o2)Cc2ccccc2O1 (stereo unspecified) | . | . | . | . | -3% | .
Oc1ccc(/C=C/c2ccnc3ccccc23)cc1 | -61* | -2% | 8.9µM* | ? | 42% | ?
CN(C)S(=O)(=O)c1cccc(NC(=O)CSc2nc3ccccc3[nH]2)c1 | -61* | -6% | ? | ? | 0% | ?
Cn1nc(C(C)(C)C)c([N+](=O)[O-])c1C(=O)Nc1ccc(Br)cc1 | -39 | -2% | 13µM* | . | ? | .
Cc1ccc2nc(Cl)c(C3CC(c4cccs4)=NN3S(C)(=O)=O)cc2c1 (stereo unspecified) | -60* | 4% | -3% | 17% | 42% | -2%
CCn1c2ccccc2c2cc(NC(=O)c3cccc([N+](=O)[O-])c3C)ccc21 | ? | -4% | 4µM* | ? | -9% | -28%
O=C(NC1CCCCC1)c1nnc2n1CCN(C(=O)c1ccc3occc3c1)C2 | -13 | . | . | . | . | .
SMILES | HCMV antiviral | FBPA Giardia inh | HCV inh | Marburg entry inh | FMDV antiviral | LASV entry inh
CC(=O)Nc1ccc(CN2CCn3c(nnc3C(=O)NCC3CC3)C2)cc1 | 3 | . | . | . | . | .
O=[N+]([O-])c1cccc(/C=C/c2ccc3cccc(O)c3n2)c1 | 21 | 13% | -10% | -24%[46.1 µM] | 15% | -3%[46.1 µM]
C=CCNc1ccc2c(c1)OC[C@H](CC(C)C)NS2(=O)=O | -6 | . | . | . | . | .
COc1ccc(C(C(=O)NC2CCCC2)N(Cc2ccccc2)C(=O)c2nsc(Cl)c2Cl)cc1 (stereo unspecified) | 8 | -8% | ? | ? | . | ?
Cc1ccc(NC(=O)C2CCN(S(=O)(=O)c3ccc4c(c3)CC(C)N4C(=O)C3CCC3)CC2)nc1 (stereo unspecified) | -86* | 15% | 8.9µM* | ? | ? | ?
Cc1ccc(-n2ncc(C(=O)NCCN3CCC(Cc4ccccc4)CC3)c2C2CCN(C(=O)OC(C)(C)C)CC2)cc1 | + | . | . | . | -15% | ?
COc1ccc2c(c1)C(n1cccc1)C(=O)N2C (stereo unspecified) | 24 | . | . | . | . | .
CCOCCN1CCN(c2c(C)c(C)nc3cc(-c4cc(OC)cc(OC)c4)nn23)CC1 | -84* | -1% | ? | -1% | -13% | -32%
Cc1cc(C)c(-c2cc([C@H](C)ON=C[C@@H](C)[C@H](OCc3ccccc3)C(C)C)on2)c(C)c1 | . | . | . | 6%[14.2 µM] | . | .
CC1OC(OC2C=C3CCC4C(CCC5(C)C(c6ccc(=O)oc6)CCC45O)C3(C)CC2)C(O)C(OC2OC(CO)C(O)C(O)C2O)C1O (stereo unspecified) | -97* | . | 16µM* | ? | ? | ?
Cc1ccc(OCC(=O)Nc2ccc3nc(Nc4cccc(Cl)c4)cc(C)c3c2)cc1 | 4 | . | . | 0%[46.1 µM] | -22% | ?
COc1ccc(-n2nc3c(N4CCC(C(=O)N5CCCCCC5)CC4)nnc(C)c3c2C)cc1 | -33 | -3% | 11µM* | . | ? | .
CN1CCN(C(=O)c2ccc3c(=O)n(Cc4ccco4)c(=S)[nH]c3c2)CC1 | -4 | -17% | -15% | 0% | 15% | -15%
CCN(CC)c1cc(C)c2cc(NC(=O)c3ccc(OC)c(OC)c3)ccc2n1 | -89* | . | . | ? | 0% | ?
COc1c(/C=N/Nc2ccc([N+](=O)[O-])cc2[N+](=O)[O-])c(C)nn1-c1ccccc1 | -16 | -3% | 2% | 14% | -4% | -3%
O=C(CCc1c[nH]c2ccccc12)N1CCN(c2ccc(O)cc2)CC1 | -65* | ? | ? | ? | 17% | ?
COc1cccc(C=C(C(C)=O)C(=O)c2ccccc2)c1 | 4 | . | . | . | 20µM* | .
COc1ccc(CCNc2ncnc3c2cnn3-c2cc(Cl)ccc2C)cc1 | -61* | . | . | . | 18µM* | ?
COc1ccccc1C1C=C(c2ccc(Cl)cc2)Nc2nc(-c3ccc(Cl)cc3)nn21 (stereo unspecified) | -78* | . | . | ? | -14% | ?
CN(C)c1nc2cc(Cl)ccc2cc1CN(Cc1ccc2c(c1)OCO2)C(=O)c1ccoc1 | . | . | . | . | 6% | .
CCOC(=O)N1CCc2c(sc(NCc3ccc(OC)c(Br)c3)c2C(=O)Nc2cc(OC)ccc2OC)C1 | -23 | . | . | . | -11% | -16%[46.1 µM]
CCCc1cnc(NCCNCC(O)COc2ccc(Cl)c(Cl)c2)nc1 (stereo unspecified) | -98* | -5% | ? | ? | ? | -28%
COCC(=O)Nc1cc(C(=O)NC2CCCc3ccccc32)c2c(c1)nc(-c1ccncc1)n2C (stereo unspecified) | . | . | . | . | -8% | .
COc1ccc(C(=O)NC2=NCCS2)cc1 | 104 | -7% | 2% | ? | 6% | 29%[46.1 µM]
Cn1cccc1C(=O)N1CCC2(CCCN(Cc3ccc(C#N)cc3)C2)CC1 | . | -4% | . | . | -16% | .

Bioassay records (PubChem)
